Screens (PubChem BioAssay)
SW480 rereplic – DNA re-replication induction in SW480 cells. SW480 DNA re-replication, Hoechst DNA content imaging, 48 h. Potency, µM (doses to about 46.1 µM), for the others: top-dose re-replication activation, most hits filed as activators. actives 1.8% (n = 340,000); note: % of control where 0% means no effect; nearly all actives have a fitted effect of over 55% in size
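First, 250 cells per well were seeded. Next, compound or vehicle (23 nL) was pinned in, plates sat 48 hr at 37 C. Finally Hoechst was added for 40 min before fluorescence scanning.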
MCF10A rereplic – DNA re-replication induction in MCF 10a cells; Potency, µM (top dose mostly 46.1 µM), inactives show top-dose activity, positive = re-replication, most hits filed as activators; MCF 10A DNA re-replication, Hoechst nuclear intensity, 48 h; AID 624296; actives 2.9% (n = 350,000); note: % of control where 0% means no effect; nearly all actives have a fitted effect of over 50% in size
ELG1 repair inh – inhibitors of ELG1-dependent DNA repair in HEK293T cells | HEK293T ELG1-luciferase reporter, luminescence, 16 h; DNA damage induced by 5-fluorouridine | Potency, µM (titrated, usually from 46.1 µM), without a hit: at the highest dose activity change, negative = inhibition, usual class: inhibitors | actives 2.3% (n = 330,000) | AID 504467; note: % is set by controls: 0 for no effect and ±100 for the full control effect; nearly all actives have a fitted effect of over 55% in size
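Quantitative HTS, concentration-response format. 2,000 cells/well co-treated with 5-fluorouridine and compound, 16 hr in 5% CO2 at 37 °C; ONE-Glo luminescence read after 30 min.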
KB-3-1 tox – kills parental KB-3-1 adenocarcinoma cells; Potency, µM (doses to about 46.1 µM), actives largely listed as cytotoxic; AID 1347075; actives 1.4% (n = 400,000); KB-3-1 viability, CellTiter-Glo ATP luminescence, 72 h; note: % is set by controls: 0 for no effect and ±100 for the full control effect; nearly all actives have a fitted effect of over 60% in size
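Parental KB-3-1 viability, qHTS format: 72 h compound exposure, 37 °C; CellTiter-Glo; media-only wells and DMSO plates as controls; concentration-effect fits on corrected data.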
KB-V1 MDR tox – KB-V1 MDR subline cytotoxicity | KB-V1 MDR cells viability, CellTiter-Glo, 72 h | Potency, µM (highest dose often 46.1 µM), actives largely listed as cytotoxic | actives 3.4% (n = 400,000) | AID 1347076; note: % is set by controls: 0 for no effect and ±100 for the full control effect; nearly all actives have a fitted effect of over 60% in size
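Cytotoxicity via CellTiter-Glo luminescence after 72 h compound exposure at 37 degrees C. Cells: drug-selected KB-V1 line, DMEM phenol-red free plus 10% FBS. Compounds tested at multiple concentrations; normalized data fitted to concentration-effect curves.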
Starred values were filed as active, the others as inactive. Shown are actives, neighbours in structure and some others; about 8.1% of the full set was active somewhere. Calls come from the whole dose curve; as a rule, active = well fitted curve in the direction sought with a large enough effect; inconclusive = small, poorly fitted or top-dose-only effect, or another doubt; inactive = no such curve, though single readings can be large; an effect the other way counts as inactive or inconclusive. Potency is the fitted concentration of half-maximal effect.

O=C(Nc1ccc(N2CCCC2)c(Cl)c1)c1ccc([N+](=O)[O-])o1 was read as SW480 rereplic 4%, MCF10A rereplic 2.9µM*, ELG1 repair inh inconclusive, KB-3-1 tox inconclusive and KB-V1 MDR tox inconclusive.
`CC1=Nc2ccccc2/C1=C/c1c(N)n2c(S(=O)(=O)CC(C)C)nsc2nc1=O` gave SW480 rereplic 2%, MCF10A rereplic 15µM*, ELG1 repair inh 15%, KB-3-1 tox inactive and KB-V1 MDR tox inactive.
CCOc1ccccc1Oc1nc(-c2ccccc2O)nc2ccccc12 was read as SW480 rereplic -17%, MCF10A rereplic 5%, ELG1 repair inh -2%, KB-3-1 tox inactive and KB-V1 MDR tox inactive.
CCc1ccc2[nH]c(=O)c(CN(CC3CCCO3)C(=S)NCc3ccco3)cc2c1 (stereo not given) was read as SW480 rereplic 7%, MCF10A rereplic inconclusive, ELG1 repair inh 18µM*, KB-3-1 tox inactive and KB-V1 MDR tox inactive.
Screening Cc1ccc(SC[C@H](c2ccccc2)N2CCN(CCc3ccccc3)CCC2=O)cc1 returned SW480 rereplic 0%, MCF10A rereplic 8.2µM*, ELG1 repair inh 23%, KB-3-1 tox inactive and KB-V1 MDR tox inactive.
For CCS(=O)(=O)Nc1cccc(C2=NN(C(=O)c3ccco3)C(c3ccco3)C2)c1 (stereo not given) the results were SW480 rereplic 13µM*, MCF10A rereplic 13µM*, ELG1 repair inh -14%, KB-3-1 tox 8.2µM* and KB-V1 MDR tox inactive.
COc1cc(/C=c2\sc3n(c2=O)C(c2ccccc2)C(c2ccccc2)=NN=3)ccc1O (stereo not given) was read as SW480 rereplic 6%, MCF10A rereplic inconclusive, ELG1 repair inh inconclusive, KB-3-1 tox inactive and KB-V1 MDR tox inactive.
CC(=O)Nc1ccc(-c2csc(N/N=C(/C)c3ccccc3)n2)cc1 was read as SW480 rereplic -2%, MCF10A rereplic 11%, ELG1 repair inh 21µM*, KB-3-1 tox inactive and KB-V1 MDR tox inactive.
`CC1CCN(S(=O)(=O)c2ccc3c(c2)CCN3C(=O)C2CCC2)CC1` gave SW480 rereplic inconclusive, MCF10A rereplic 9%, ELG1 repair inh 11%, KB-3-1 tox inactive and KB-V1 MDR tox inactive.
`Cc1ccc(OCCCCn2ccnc2)c(Cl)c1` gave SW480 rereplic 0%, MCF10A rereplic 2%, ELG1 repair inh inconclusive, KB-3-1 tox inactive and KB-V1 MDR tox 21µM*.
`CCCN1CCc2c(sc3nc(SCC)n(-c4ccc(OC)cc4)c(=O)c23)C1` gave SW480 rereplic 12%, MCF10A rereplic 21µM*, ELG1 repair inh -4%, KB-3-1 tox inactive and KB-V1 MDR tox inactive.
O=C(Nc1sc2c(c1C(=O)NCc1cccnc1)CCCC2)c1ccco1 was read as SW480 rereplic -8%, MCF10A rereplic inconclusive, ELG1 repair inh -21%, KB-3-1 tox inactive and KB-V1 MDR tox 23µM*.
O=C(OCc1cccc(C(F)(F)F)c1)c1ccc[nH]c1=O was read as SW480 rereplic -11%, MCF10A rereplic -6%, ELG1 repair inh 9%, KB-3-1 tox inactive and KB-V1 MDR tox inconclusive.
Screening CCOC1=NS(=O)(=O)c2ccccc21 returned SW480 rereplic -4%, MCF10A rereplic -4%, ELG1 repair inh inconclusive, KB-3-1 tox inactive and KB-V1 MDR tox inactive.
CCOC(=O)C(=CNc1ccc(NC2=NCC(C)S2)cc1)C(=O)OCC (stereo not given) was read as SW480 rereplic 1%, MCF10A rereplic 5%, ELG1 repair inh 6.5µM*, KB-3-1 tox inconclusive and KB-V1 MDR tox inactive.
Screening O=C(NC(=S)NNC(=O)c1cnccn1)c1ccc(Cl)cc1 returned SW480 rereplic 12%, MCF10A rereplic 0%, ELG1 repair inh -10%, KB-3-1 tox inactive and KB-V1 MDR tox inactive.
For Cc1cc(C)c2sc(N(CCCN(C)C)C(=O)c3ccc(S(=O)(=O)N4CCc5ccccc5C4)cc3)nc2c1 the results were ELG1 repair inh 13µM*.
For COc1ccc(C2c3c(ccc4ccccc34)Oc3ncn4nc(Cc5ccc(OC)c(OC)c5)nc4c32)cc1 (stereo not given) the results were ELG1 repair inh -1%.
Screening CCN(CC(=O)Nc1ccc(C(C)=O)cc1)CC(=O)Nc1ccc2c(c1)OCCO2 returned SW480 rereplic -3%, MCF10A rereplic 0%, ELG1 repair inh -29%, KB-3-1 tox inactive and KB-V1 MDR tox inactive.
For CCN(Cc1nc2ccccc2c(=O)[nH]1)C(=O)c1cccc(NC(=O)c2cccs2)c1 the results were SW480 rereplic 0%, MCF10A rereplic 9%, ELG1 repair inh inconclusive, KB-3-1 tox inactive and KB-V1 MDR tox inactive.
`COc1ccc(CCNC(=O)/C(C#N)=C2\N=C(NC(=O)c3ccco3)c3ccccc32)cc1` gave SW480 rereplic inconclusive, MCF10A rereplic inconclusive, ELG1 repair inh 7.3µM*, KB-3-1 tox inactive and KB-V1 MDR tox inactive.
CCC(CC)NC(=O)c1ccc(NS(=O)(=O)c2ccc3[nH]c(=O)[nH]c3c2)cc1 was read as SW480 rereplic -11%, MCF10A rereplic -6%, ELG1 repair inh inconclusive, KB-3-1 tox inactive and KB-V1 MDR tox inactive.
`CN(C(=O)c1cccc(NC(=O)Cc2ccc(NC(=O)C3CCN(C(=O)CCc4ccccc4)CC3)cc2)c1)C1CC1` gave SW480 rereplic 19%, MCF10A rereplic 2%, KB-3-1 tox inactive and KB-V1 MDR tox inactive.
Screening CCOc1cc(C(=S)N2CCCC2)ccc1OCC(=O)Nc1c(C)cc(C)cc1C returned SW480 rereplic -1%, MCF10A rereplic -8%, ELG1 repair inh 21µM*, KB-3-1 tox inactive and KB-V1 MDR tox inconclusive.
`Cc1sc2ncn(CC(=O)N(C)c3ccc(C(C)C)cc3)c(=O)c2c1S(=O)(=O)N1CCC(C)CC1` gave KB-3-1 tox inactive and KB-V1 MDR tox inactive.
`N#CC1=C(N)OC2=C(CN(Cc3ccccc3)C/C2=C\c2cccnc2)C1c1cccnc1` (stereo not given) gave SW480 rereplic -1%, MCF10A rereplic 9%, ELG1 repair inh -16%, KB-3-1 tox inactive and KB-V1 MDR tox inactive.
Cc1ccc(NC(=O)CCN2CCC(Cc3ccccc3)CC2)cc1 was read as SW480 rereplic 0%, MCF10A rereplic 5%, ELG1 repair inh -21%, KB-3-1 tox inactive and KB-V1 MDR tox inconclusive.
For COc1ccc(NC(=O)c2cnn(-c3ccc(C)c(C)c3)c2C2CCNCC2)cc1OC the results were KB-3-1 tox inactive and KB-V1 MDR tox inactive.
CCc1ccccc1NC(=O)Cn1c(=O)n(-c2ccc(CC(=O)NCC3CCCO3)cc2)c(=O)c2ccccc21 (stereo not given) was read as SW480 rereplic -5%, MCF10A rereplic 3%, ELG1 repair inh 1%, KB-3-1 tox inactive and KB-V1 MDR tox inconclusive.
`COCc1nnc(NC(=O)C2CC(=O)N(c3ccc(C)c(Cl)c3)C2)s1` (stereo not given) gave SW480 rereplic inconclusive, MCF10A rereplic 3%, ELG1 repair inh 5%, KB-3-1 tox inactive and KB-V1 MDR tox inactive.
Screening COc1ccc(NC(=O)CSc2nnc(-c3ccccc3)n2Cc2ccco2)c(OC)c1 returned SW480 rereplic 2%, MCF10A rereplic -1%, ELG1 repair inh 13µM*, KB-3-1 tox inactive and KB-V1 MDR tox inactive.
